The results in this text go back to PubChem BioAssay (Tox21).

Values joined by “and” are separate entries in the source; they are usually repeats but may differ in a detail not shown here. Equal values may be shown once. Inconclusive results are not listed. A structure can be active in one record and inactive in another. Active and inactive are the calls of the source. Unless noted, the call rests on the fitted dose curve; in most records, active means well fitted curve in the direction sought with a large enough effect in the repeat runs; inconclusive means weak or mixed curves; inactive means no such curve, though single readings can be large; an effect the other way counts as inactive or inconclusive.

A short description of test [1]: qHTS assay to identify small molecule antagonists of the glucocorticoid receptor (GR) signaling pathway - cell viability counter screen (AID 720693). Further: nearly all actives have a fitted effect of over 55% in size.
Test [2] is described as follows: qHTS assay for identifying genotoxic compounds that show differential cytotoxicity against isogenic chicken DT40 cell lines with known DNA damage response pathways - wild type cell line (AID 743012). Further: nearly all actives have a fitted effect of over 60% in size. Further: potency means the concentration at half of the fitted maximal effect. The method, boiled down: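 Quantitative HTS on parental DT40 cells: 40 h compound treatment at 37 C/5% CO2, with viability then determined by CellTiter-Glo luminescence. Values serve as the DNA repair-proficient reference for differential cytotoxicity.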
For orientation: qHTS replaces the single test concentration by a dilution series.

The nature of test [3]: qHTS assay for identifying genotoxic compounds that show differential cytotoxicity against isogenic chicken DT40 cell lines with known DNA damage response pathways - Rev3 mutant cell line (AID 743014). Further: nearly all actives have a fitted effect of over 55% in size. Further: potency means the concentration at half of the fitted maximal effect.
The nature of test [4]: qHTS assay to identify small molecule antagonists of the androgen receptor (AR) signaling pathway - cell viability counter screen (AID 743033; further: nearly all actives have a fitted effect of over 45% in size).
Test [5] can be described thus: qHTS assay to identify small molecule antagonists of the androgen receptor (AR) signaling pathway using the MDA cell line - cell viability counter screen (AID 743041; further: nearly all actives have a fitted effect of over 45% in size). In short, it runs like this: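 Cells were plated at 3,000 per well and left 5 h. Compounds in DMSO were then pinned in, followed by R1881. After 16 h at 37C, CellTiter-Fluor fluorescence gave viability.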

A short description of test [6]: qHTS assay for identifying genotoxic compounds that show differential cytotoxicity against isogenic chicken DT40 cell lines with known DNA damage response pathways - Rad54/Ku70 mutant cell line (AID 743015). Further: potency means the concentration at half of the fitted maximal effect; nearly all actives have a fitted effect of over 60% in size.
In test [7] the target is Androgen receptor (Homo sapiens) (UniProt P10275). Nature of the test: qHTS assay to identify small molecule antagonists of the androgen receptor (AR) signaling pathway (AID 743035; active means well fitted inhibition curve with a large enough effect in the signal ratio in the repeat runs, not every such curve was filed as active; the % refers to the signal ratio; further: potency means the concentration at half of the fitted maximal effect). The method, boiled down:
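Cell line: GeneBLAzer AR-UAS-bla GripTite (HEK293). Stimulus: R1881 added after compound. Exposure: 16 h, 37C, 5% CO2. Readout: LiveBLAzer B/G FRET fluorescence after 2 h at room temperature.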

For test [8] the target is unchanged. As to the kind of experiment: qHTS assay to identify small molecule agonists of the androgen receptor (AR) signaling pathway (AID 743036; active means well fitted activation curve with a large enough effect in the signal ratio in the repeat runs, with a control signal flat, not every such curve was filed as active; the % refers to the signal ratio). The method, boiled down:
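AR-UAS-bla HEK293 cells, plated 4 h before dosing, were treated with compound for 16 h at 37C. beta-Lactamase reporter read after 2 h with LiveBLAzer B/G FRET substrate at room temperature.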

The target is the same in test [9]. As to the kind of experiment: qHTS assay to identify small molecule agonists of the androgen receptor (AR) signaling pathway using the MDA cell line (AID 743040; further: nearly all actives have a fitted effect of over 20% in size). The method, boiled down:
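Cells plated, 5 h at 37C/0% CO2; compound or DMSO pinned; 16 h at 37C; ONE-Glo added; luminescence measured after 30 min at room temperature. Reporter line: MDA-kb2 with MMTV-luciferase responsive to AR and GR.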

Test [10] has the same target. Nature of the test: qHTS assay to identify small molecule antagonists of the androgen receptor (AR) signaling pathway using the MDA cell line (AID 743042; further: nearly all actives have a fitted effect of over 55% in size). In short, it runs like this:
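Antagonist mode: compounds plus R1881 agonist added to MDA-kb2 AR-luc cells, incubated 16 h at 37C. Luciferase reporter luminescence quantified, with multiplexed CellTiter-Fluor readout for cell viability.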

Androgen receptor (Homo sapiens), sequence (P10275 whole entry, looked up): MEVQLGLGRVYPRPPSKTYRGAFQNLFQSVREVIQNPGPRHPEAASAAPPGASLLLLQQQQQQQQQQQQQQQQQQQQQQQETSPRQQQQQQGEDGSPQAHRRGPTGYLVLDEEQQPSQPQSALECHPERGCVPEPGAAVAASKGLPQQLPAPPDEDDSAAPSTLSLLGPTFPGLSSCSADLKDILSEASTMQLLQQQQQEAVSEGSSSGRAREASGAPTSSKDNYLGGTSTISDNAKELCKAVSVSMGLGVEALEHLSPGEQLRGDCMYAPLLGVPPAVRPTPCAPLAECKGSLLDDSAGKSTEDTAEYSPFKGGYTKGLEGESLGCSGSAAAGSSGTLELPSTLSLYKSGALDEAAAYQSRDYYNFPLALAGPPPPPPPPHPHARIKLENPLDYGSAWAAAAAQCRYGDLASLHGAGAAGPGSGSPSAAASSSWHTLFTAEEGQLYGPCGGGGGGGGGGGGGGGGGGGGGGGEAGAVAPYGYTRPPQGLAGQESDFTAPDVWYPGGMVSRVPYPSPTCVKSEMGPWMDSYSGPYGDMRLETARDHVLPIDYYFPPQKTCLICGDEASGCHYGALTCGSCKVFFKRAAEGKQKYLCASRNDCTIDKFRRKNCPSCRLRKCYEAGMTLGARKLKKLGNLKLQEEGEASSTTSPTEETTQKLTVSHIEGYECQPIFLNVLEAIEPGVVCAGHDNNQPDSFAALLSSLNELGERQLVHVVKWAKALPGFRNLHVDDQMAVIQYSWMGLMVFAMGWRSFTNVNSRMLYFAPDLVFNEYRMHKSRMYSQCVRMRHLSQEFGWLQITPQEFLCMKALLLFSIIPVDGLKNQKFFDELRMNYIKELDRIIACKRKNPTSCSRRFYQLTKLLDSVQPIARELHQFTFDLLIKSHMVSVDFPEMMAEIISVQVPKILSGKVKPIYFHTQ

Consider `Cc1cc(Cl)ccc1O`, for which the molecule was classed as inactive in test [1], in test [4] and in test [5]. Besides, the Potency result in [2] and in test [3] was “inactive” each time.
For the molecule `CC(C)NC(=O)N1CC(=O)N(c2cc(Cl)cc(Cl)c2)C1=O`, the molecule was classed as inactive in [1] and in test [5]. Further, the Potency result in test [2] was “inactive”. Besides, in [3], the Potency was 54.5 µM (active).
`Nc1ccc(Cc2ccc(N)cc2)cc1`: the molecule was classed as inactive in test [1] and in [5]. Moreover, the Potency entry in test [2] was “inactive”. Also, in test [3], the Potency result is “inactive and 48.6 µM (active)”.
With `CON(C)C(=O)Nc1ccc(Cl)c(Cl)c1`, the outcome in test [1] and in test [5] was inactive. Also, the Potency entry in [3] was “inactive”.
Take `Clc1ccc(Cl)cc1`: the result in test [1], in test [4] and in [5] was inactive. The Potency entry in test [2] and in [3] was “inactive” throughout.
With `CCNc1nc(NC(C)(C)C)nc(SC)n1`, the molecule was called inactive in test [1], in test [4] and in [5]. Also, the results for the Potency in [3] and in [6] were 60.3 µM (active) and 54.5 µM (active), respectively.
Regarding `CC(C)OC(=O)Nc1ccccc1`, the result in [1], in [4] and in [5] was inactive. For the same molecule, the Potency entry in test [2] and in test [3] was “inactive” each time.
In the case of `CCOP(=S)(OCC)SCCSCC`, the molecule was classed as inactive in [1] and in test [5]. The Potency result in test [2] was “inactive”.
Regarding `CCCC1COC(Cn2cncn2)(c2ccc(Cl)cc2Cl)O1` (stereo not given), the outcome in [1], in test [8], in [9] and in test [5] was inactive. Also, the Potency is 55.5 µM (active) and 12.2 µM (active) in test [2]; 27.8 µM (active) and 19.3 µM (active) in test [3]; 49.9 µM (active) and 43.6 µM (active) in test [7].
Take `Oc1ccccc1Cl`: the outcome in [1], in [4] and in test [5] was inactive. For the same molecule, the Potency entry in test [2] and in test [3] was “inactive” throughout.
Regarding `c1ccc(OP(Oc2ccccc2)Oc2ccccc2)cc1`, the molecule was called inactive in test [1] and in [5]. In addition, the Potency result in test [2] and in test [3] was “inactive” in each case.
With `NCCc1ccc(O)cc1`, the molecule was classed as inactive in test [1], in [4] and in test [5]. In addition, the Potency result in test [2] and in test [3] was “inactive” each time.
Consider `Nc1ccc(Oc2ccc(N)cc2)cc1`, for which the outcome in test [1] and in [5] was inactive. Moreover, the Potency entry in test [3] was “inactive”.
Regarding `C1CN2CCN1CC2`, the result in test [1] and in [5] was inactive. Further, the Potency result in [2] and in test [3] was “inactive” throughout.
In the case of `CCN(CC)CCO`, the outcome in test [1], in test [4] and in [5] was inactive. For the same molecule, the Potency result in test [2] and in [3] was “inactive” each time.
`C=CC(N)=O`: the outcome in [1] and in test [5] was inactive.
For `O=S(=O)(c1ccc(Cl)cc1)c1cc(Cl)c(Cl)cc1Cl`, the outcome in test [1] and in test [5] was inactive. In addition, the Potency result in test [2] is “inactive and 48.6 µM (active)”; in test [3], “inactive and 61.1 µM (active)”.
As to `c1cc2c3c(cccc3c1)CC2`, the molecule was classed as inactive in test [1], in [4], in test [8], in [9], in [5] and in test [10]. Further, the Potency entry in [3] and in [7] was “inactive” in each case.
With `CCC12COCN1COC2`, the molecule was called inactive in [1] and in test [5]. Besides, the Potency entry in test [2] and in [3] was “inactive” in each case.
Regarding `CC(C)(C)C(O)(CCc1ccc(Cl)cc1)Cn1cncn1` (stereo not given), the outcome in [1] and in test [5] was inactive. For the same molecule, the Potency in test [2] is 61.1 µM (active); in test [3], 61.9 µM (active) and 61.1 µM (active).
Regarding `ClCCBr`, the result in [1], in test [4] and in test [5] was inactive. Further, the Potency entry in test [2] and in [3] was “inactive” in each case.
Consider `Nc1ccccc1C(=O)O`, for which the molecule was called inactive in test [1] and in [5]. The Potency entry in test [2] and in [3] was “inactive” in each case.
On to `CCOP(OCC)OCC`, for which the molecule was classed as inactive in test [1], in [4] and in test [5]. Further, the Potency entry in test [2] and in test [3] was “inactive” in each case.
`CC(C)N1C(=O)c2ccccc2NS1(=O)=O`: the call in [1], in test [4] and in test [5] was inactive. For the same molecule, the Potency entry in test [2] and in [3] was “inactive” each time.
For `C#CC(C)(C)NC(=O)c1cc(Cl)cc(Cl)c1`, the outcome in [1] and in test [5] was inactive. The Potency in [3] was 68.6 µM (active).
`C=C(C)CCl`: the result in test [1], in test [8], in test [9], in test [5] and in test [10] was inactive. The Potency entry in test [2], in [3] and in test [7] was “inactive” throughout.
As to `COC(=O)NC(=S)Nc1ccccc1NC(=S)NC(=O)OC`, the molecule was called inactive in test [1] and in [5]. In addition, the Potency in test [2] and in [3] was 61.1 µM (active) each time.
With `CCOC(=O)c1ccccc1C(=O)OCC`, the molecule was classed as inactive in test [1], in test [4] and in [5]. For the same molecule, the Potency entry in test [2] and in test [3] was “inactive” throughout.
Take `CCCCCCCCCl`: the molecule was called inactive in [1] and in [5]. The Potency result in [2] and in test [3] was “inactive” each time.
Turning to `Cc1ccc(N)cc1N`, the molecule was called inactive in test [1] and in [5].
Regarding `CC(C)=C[C@@H]1[C@@H](C(=O)OCc2coc(Cc3ccccc3)c2)C1(C)C`, the outcome in test [1], in [4] and in [5] was inactive. Moreover, the Potency result is “inactive and 27.3 µM (active)” in [2]; “inactive and 34.4 µM (active)” in test [3].
With `CCC(C)(CC)c1cc(NC(=O)c2c(OC)cccc2OC)on1`, the outcome in test [1], in [4] and in [5] was inactive. Also, the Potency is 52.4 µM (active) in test [2] and 66 µM (active) in test [3].
On to `[O-][Cl+2]([O-])O`, for which the molecule was called inactive in test [1], in test [4] and in [5].
Take `Nc1c(Cl)c(Cl)nc(C(=O)O)c1Cl`: the molecule was called inactive in [1] and in test [5]. In addition, the Potency entry in [2] and in test [3] was “inactive” throughout.
On to `CC(C)C1(C)N=C(c2nc3ccccc3cc2C(=O)O)NC1=O` (stereo not given), for which the call in test [1] and in test [5] was inactive. In addition, the Potency entry in test [2] and in test [3] was “inactive” throughout.
